Screens (PubChem)
MEKK2mut PB1 HTS = MEK5 binding signal on mutant MEKK2 PB1, primary screen, biochemical, multiplex bead flow cytometry, Alexa488-MEK5. actives 0.35% (n = 290,000). percent response, % at 10 µM. AID 1530, 2009. Alexa488-MEK5 binding to MEKK2 mutant; in the data active means percent response above about 24%, passing the limit was not always enough
ATG4B inh = ATG4B protease inhibitors, primary screen, biochemical, fluorescence, uHTS; AID 504462, 2011; ATG4B cleavage of LC3-PLA2, NBD-HPC fluorescence, 1 h; Cysteine protease ATG4B (Homo sapiens), Q9Y4P1; actives 0.51% (n = 340,000); inhibition, % at 8.33 µM; in the data active means inhibition above about 40%
PREPL inhibitor = PREPL enzyme inhibitors, primary screen, biochemical, fluorescence polarization; inhibition, % at 5.96 µM; actives 0.68% (n = 320,000); recombinant PREPL, fluorescence polarization activity-based probe; in the data active means inhibition above about 43%
Target sequence (Q4J6C6 whole entry, looked up): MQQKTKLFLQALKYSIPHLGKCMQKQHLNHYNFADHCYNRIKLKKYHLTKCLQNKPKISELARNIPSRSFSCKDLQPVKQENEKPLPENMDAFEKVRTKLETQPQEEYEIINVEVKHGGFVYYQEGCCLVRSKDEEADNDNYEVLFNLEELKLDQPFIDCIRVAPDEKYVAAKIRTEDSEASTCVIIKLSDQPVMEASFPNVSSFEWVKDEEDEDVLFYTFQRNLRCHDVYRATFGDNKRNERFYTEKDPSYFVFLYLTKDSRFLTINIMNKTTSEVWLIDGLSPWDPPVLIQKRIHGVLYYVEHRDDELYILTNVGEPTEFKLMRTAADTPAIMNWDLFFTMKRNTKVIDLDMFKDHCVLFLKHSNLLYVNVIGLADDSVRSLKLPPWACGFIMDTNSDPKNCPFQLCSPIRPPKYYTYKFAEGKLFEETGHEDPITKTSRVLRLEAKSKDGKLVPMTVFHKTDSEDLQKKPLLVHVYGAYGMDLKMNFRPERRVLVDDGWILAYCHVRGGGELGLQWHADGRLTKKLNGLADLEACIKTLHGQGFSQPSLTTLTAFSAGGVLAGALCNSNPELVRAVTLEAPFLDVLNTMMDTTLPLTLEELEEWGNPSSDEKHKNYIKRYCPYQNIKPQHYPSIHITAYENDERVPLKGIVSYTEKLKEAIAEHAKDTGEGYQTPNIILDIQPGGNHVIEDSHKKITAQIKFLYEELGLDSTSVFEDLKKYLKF
MEKK2wt PB1 HTS = modulators of MEK5 binding to wildtype MEKK2, primary screen, biochemical, multiplex bead flow cytometry, Alexa488-MEK5. actives 1.1% (n = 290,000). Mitogen-activated protein kinase kinase kinase 2 (Homo sapiens), Q9Y2U5. Alexa488-MEK5 binding to MEKK2 WT; actives lie on both sides. binding response (% of control), % at 10 µM. AID 1531, 2009; in the data active means binding response below about 67% or above about 130%
MEKK3 PB1 HTS = modulators of MEKK3-MEK5 PB1 binding, primary screen, biochemical, wildtype MEKK3, multiplex bead flow cytometry, Alexa488-MEK5 | Mitogen-activated protein kinase kinase kinase 3 (Homo sapiens), Q99759 | bead-based flow cytometry, Alexa488-MEK5 binding to MEKK3; actives lie on both sides; 0 = blocked by unlabeled MEK5, 100 = vehicle | binding response (% of control), % at 10 µM | actives 1.4% (n = 290,000);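 active means binding response more than 3 SD above or below the average of its plate-row segment, actives on both sides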;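 further: Alexa488 bead fluorescence after subtracting the streptavidin-only scavenger bead signal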
UBC13 inh = UBC13 polyubiquitin chain formation inhibitors, primary screen, biochemical, TR-FRET, uHTS; actives 0.47% (n = 330,000); inhibition, % at 20 µM; Ubiquitin-conjugating enzyme E2 N (Homo sapiens), P61088; in the data active means inhibition above about 45%, passing the limit was not always enough
MEKK2wt confirm = modulators of MEK5 binding to wildtype MEKK2, confirmation, biochemical, single concentration, multiplex bead flow cytometry | shares compounds with MEKK3 PB1 HTS | Alexa488-MEK5 binding to MEKK2 WT; actives lie on both sides | binding response (% of control), % at 10 µM | actives 2.4% (n = 5,900) | AID 1892, 2009; in the data active means binding response below about 16% or above about 210%; inactive means in between
MEKK2mut-MEK5 = mutant MEKK2 PB1-MEK5 binding signal retest – biochemical, single concentration, multiplex bead flow cytometry, confirmation. actives 2% (n = 5,900). shares compounds with MEKK3 PB1 HTS. Alexa488-MEK5 binding to MEKK2 mutant. AID 1893, 2009. percent response, % at 10 µM; in the data active means percent response mostly above about 71%, no sharp cut-off; inactive means mostly below about 38%;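 further: higher means compound restores mutant binding toward wildtype level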
MEKK3 confirm = MEKK3 wild-type PB1 binding to MEK5, inhibitors, confirmation, biochemical, bead multiplex flow cytometry, single concentration, wildtype. shares compounds with MEKK3 PB1 HTS. Alexa488-MEK5 binding to MEKK3; stronger effect = lower value. binding response (% of control), % at 10 µM. actives 1.8% (n = 5,900);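 active means binding response below 72% of control, or above a set upper limit, though filed actives all read lower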
Hits are given with their value; . = inactive; / = not tested or not shown; [ ] = dose if it differs, or a comment. Sampled rows, rich in hits. Any-hit rate of the full collection: about 3.1%.

SMILES	MEKK2mut PB1 HTS	ATG4B inh	PREPL inhibitor	MEKK2wt PB1 HTS	MEKK3 PB1 HTS	UBC13 inh	MEKK2wt confirm	MEKK2mut-MEK5	MEKK3 confirm
CC(OC(=O)Cc1ccccc1[N+](=O)[O-])C(=O)NC(=O)NC1CCCCC1 (stereo unspecified)	/	.	.	/	/	.	/	/	/
Cc1ccc(CC(=O)NCc2cccnc2)cc1	.	/	.	.	.	.	/	/	/
O=C(c1ccco1)N1CCN(CC(O)Cn2c3ccccc3c3ccccc32)CC1 (stereo unspecified)	.	.	.	.	129	.	.	.	.
Cc1cc2cc(C#N)c(N3CCN(S(C)(=O)=O)CC3)nc2cc1C	.	.	.	.	.	.	/	/	/
CC(C#N)N1CCN(S(=O)(=O)c2ccc3c(c2)CCC3)CC1 (stereo unspecified)	/	.	.	/	/	.	/	/	/
Cc1ccsc1/C=N/N1CCN(C2c3ccccc3-c3ccccc32)CC1	.	.	.	.	82.0[inhibitor]	.	.	.	.
CCOC(=O)c1ccc2[nH]c3c(c2c1)CN(C)CC3	24	.	.	.	.	.	.	.	.
O=C(CSc1nc(=O)n(Cc2ccccn2)c2c1CCC2)Nc1ccc(F)cc1F	/	.	.	/	/	.	/	/	/
Cc1ccc(SC[C@H](Cc2ccccc2)N2CCN(CCc3ccccc3)CCC2=O)cc1	.	.	.	142	.	.	.	.	.
O=C(c1ccccc1)n1c(=O)c(F)cn(COCCBr)c1=O	.	.	.	.	.	.	/	/	/
COc1ccc(S(=O)(=O)N2CCCCCC2)cc1NC(=O)CN1C(=O)NC(C)(c2ccccc2)C1=O (stereo unspecified)	/	.	.	/	/	.	/	/	/
N#Cc1c(C(F)(F)F)cc(-c2ccccc2)[nH]c1=O	.	.	.	.	127	.	.	.	.
O=C(NCCCN1CCOCC1)c1cc(Cl)ccc1[N+](=O)[O-]	.	.	.	.	206	.	.	.	.
NCC(c1ccc(Cl)cc1Cl)c1c[nH]c2ccccc12 (stereo unspecified)	.	.	.	141	.	.	.	.	.
CN1CCc2c(sc3nc(SCC(N)=O)n(-c4ccccc4)c(=O)c23)C1	79	.	.	.	.	.	.	.	.
Cc1no[n+]([O-])c1COc1ccc(/C=C(\C#N)C(N)=O)cc1	.	.	.	.	134	.	.	.	.
COc1ccc(C2c3c(ncn(Cc4ccco4)c3=N)Oc3ccc4ccccc4c32)cc1 (stereo unspecified)	56	.	.	185	.	.	.	.	.
Cn1nc(-c2ccc(Cl)cc2)cc1NC(=O)CC(C)(C)CC(=O)O	.	.	.	.	129	.	.	.	.
Cc1ccc(CC(=O)N2CCN(C(=O)c3ccco3)CC2)cc1	.	.	.	.	49[inhibitor]	.	.	.	.
CCn1c(SCC(=O)c2ccccc2)nc2sc3c(c2c1=O)CCN(C)C3	.	.	.	.	130	.	.	.	.
CSc1nnc(-c2nnc(SC)n2-c2ccccc2)n1-c1ccccc1	.	.	.	35.0[inhibitor]	22.0[inhibitor]	.	.	.	.
COc1ccc2c(c1)-c1c(ssc1=S)C(C)(C)N2S(=O)(=O)c1ccc(C)cc1	.	.	.	.	129	.	.	.	.
COC(=O)c1c(NS(=O)(=O)Cc2ccccc2)sc2c1CCCC2	.	.	.	.	.	.	/	/	/
